Common to all, as to design: species or system human, MV4-11 + K-562 + COLO205 + SK-N-BE2 + OVCAR-8
One test has as its system DCTPP1. The conditions noted are these: read-out: apparent Kd, compound concentrations: 100 nM and 1000 nM (sheet 'Samples'), n = 1.
The next test deals with T1, DJA1.
T1 construct: gene DNAJA1
The conditions noted are these: read-out: apparent Kd; compound concentrations: 100 nM and 1000 nM (sheet 'Samples'), CATDS: 8.5163737412021906E-2; n = 1.

The subject of another test is GSK3A. The conditions noted are these: read-out: apparent Kd; compound concentrations: 100 nM and 1000 nM (sheet 'Samples'), CATDS: 0.120025904024986; n = 1.
For the next test, the system named is GSK3B. The conditions noted are these: read-out: apparent Kd, compound concentrations: 100 nM and 1000 nM (sheet 'Samples'), n = 1.
The next test concerns PRKCA. The conditions noted are these: read-out: apparent Kd; compound concentrations: 100 nM and 1000 nM (sheet 'Samples'), CATDS: 0.251821387342202; n = 1.
A further test relates to PRKCB. The conditions noted are these: read-out: apparent Kd; compound concentrations: 100 nM and 1000 nM (sheet 'Samples'), CATDS: 0.103783943133635; n = 1.
For the next test, the system named is PRKCD. The conditions noted are these: read-out: apparent Kd; compound concentrations: 100 nM and 1000 nM (sheet 'Samples'), CATDS: 0.10441574318923801; n = 1.
The test system of the next test is PRKCQ. The conditions noted are these: read-out: apparent Kd; compound concentrations: 100 nM and 1000 nM (sheet 'Samples'), CATDS: 8.12008674931885E-2; n = 1.
The next test deals with RPS6KA6. The conditions noted are these: read-out: apparent Kd; compound concentrations: 100 nM and 1000 nM (sheet 'Samples'), CATDS: 0.17427412228003; n = 1.
In a further test the test system is CSNK1D. The conditions noted are these: read-out: apparent Kd, n = 1.
The test system of another test is GAK. The conditions noted are these: read-out: apparent Kd; compound concentrations: 100 nM and 1000 nM (sheet 'Samples'), CATDS: 0.103213597019934; n = 1.
The subject of a further test is MAPK10. The conditions noted are these: read-out: apparent Kd; compound concentrations: 100 nM and 1000 nM (sheet 'Samples'), CATDS: 9.6929032938047402E-2; n = 1.
A further test deals with MAPK14. The conditions noted are these: read-out: apparent Kd, compound concentrations: 100 nM and 1000 nM (sheet 'Samples'), n = 1.
Another test relates to MAPK9. The conditions noted are these: read-out: apparent Kd; compound concentrations: 100 nM and 1000 nM (sheet 'Samples'), CATDS: 0.22651523139433999; n = 1.
The next test deals with MAPKAPK2. The conditions noted are these: read-out: apparent Kd, n = 1.
The subject of a further test is NLK. The conditions noted are these: read-out: apparent Kd; compound concentrations: 100 nM and 1000 nM (sheet 'Samples'), CATDS: 6.7080565702130196E-2; n = 1.
For a further test, the system named is PIK3CA. The conditions noted are these: read-out: apparent Kd, n = 1.
In a further test the test system is PRKD2. The conditions noted are these: read-out: apparent Kd; compound concentrations: 100 nM and 1000 nM (sheet 'Samples'), CATDS: 7.4575323464079593E-2; n = 1.
In another test the test system is PRKD3. The conditions noted are these: read-out: apparent Kd; compound concentrations: 100 nM and 1000 nM (sheet 'Samples'), CATDS: 5.9438089075158997E-2; n = 1.
In a further test the test system is RET. The conditions noted are these: read-out: apparent Kd, n = 1.
The test system of the next test is PHKG2. The conditions noted are these: read-out: apparent Kd; compound concentrations: 100 nM and 1000 nM (sheet 'Samples'), CATDS: 0.27508455171149998; n = 1.
The next test has as its system PIK3CG. The conditions noted are these: read-out: apparent Kd; compound concentrations: 100 nM and 1000 nM (sheet 'Samples'), CATDS: 0.403949586222208; n = 1.
The next test concerns DDR1. The conditions noted are these: read-out: apparent Kd; compound concentrations:100 nM and 1000 nM (sheet 'Samples'); n = 1.
The next test relates to JAK2. The conditions noted are these: read-out: apparent Kd; compound concentrations:100 nM and 1000 nM (sheet 'Samples'); n = 1.
The test system of the next test is PIK3CD. The conditions noted are these: read-out: apparent Kd; compound concentrations:100 nM and 1000 nM (sheet 'Samples'); n = 1.
A further test has as its system EPHB4. The conditions noted are these: read-out: apparent Kd; compound concentrations: 100 nM and 1000 nM (sheet 'Samples'), CATDS: 0.37827965470914299; n = 1.
For the next test, the system named is RIPK3. The conditions noted are these: read-out: apparent Kd; compound concentrations: 100 nM and 1000 nM (sheet 'Samples'), CATDS: 0.31274412248273797; n = 1.
Another test deals with CSNK1E. The conditions noted are these: read-out: apparent Kd; compound concentrations:100 nM and 1000 nM (sheet 'Samples'); n = 1.
The next test concerns PKN3. The conditions noted are these: read-out: apparent Kd; compound concentrations:100 nM and 1000 nM (sheet 'Samples'); n = 1.
The next test concerns DDR2. The conditions noted are these: read-out: apparent Kd; compound concentrations:100 nM and 1000 nM (sheet 'Samples'); n = 1.
In another test the test system is FLT3. The conditions noted are these: read-out: apparent Kd; compound concentrations:100 nM and 1000 nM (sheet 'Samples'); n = 1.
The next test deals with MAP2K1. The conditions noted are these: read-out: apparent Kd; compound concentrations:100 nM and 1000 nM (sheet 'Samples'); n = 1.
The subject of a further test is NQO1. The conditions noted are these: read-out: apparent Kd; compound concentrations:100 nM and 1000 nM (sheet 'Samples'); n = 1.
The subject of a further test is PIK3C3. The conditions noted are these: read-out: apparent Kd; compound concentrations:100 nM and 1000 nM (sheet 'Samples'); n = 1.
The subject of a further test is RIOK2. The conditions noted are these: read-out: apparent Kd; compound concentrations:100 nM and 1000 nM (sheet 'Samples'); n = 1.
A further test deals with SMC4. The conditions noted are these: read-out: apparent Kd; compound concentrations:100 nM and 1000 nM (sheet 'Samples'); n = 1.
The mark [1] stands for this setting: compound concentrations:100 nM and 1000 nM (sheet 'Samples').

This passage reports potency estimated from few doses results from PMC11062922 (Nature Chemical Biology, 2023).

Like-named read-outs stand apart in the source and are kept apart here.

With `Cn1cc(C2=C(c3cn(CCCCN)c4ccccc34)C(=O)NC2=O)c2ccccc21` [RO0317888-000], the potency estimated from few doses was 1.87 µM in the test on DCTPP1 (CATDS: 8.2242786873404694E-2); 1.67 µM with DJA1; 0.7 µM in the test on GSK3A; 0.57 µM in the test on GSK3B (CATDS: 0.13279399425104901); 0.2 µM in the test on PRKCA; 0.97 µM with PRKCB. The results for the potency estimated from few doses in the test with PRKCD, in the test on PRKCQ and in the test on RPS6KA6 were 0.956 µM, 1.96 µM and 0.351 µM, respectively.

Consider `Cc1ccc2c(-c3ccnc(Nc4cccc(C(F)(F)F)c4)n3)c(-c3ccccc3)nn2n1` [GW829906X], for which the potency estimated from few doses in the test with CSNK1D (compound concentrations: 100 nM and 1000 nM (sheet 'Samples'), CATDS: 6.2224670805274301E-2) is 2.13 µM; in the test with GAK it was 0.606 µM; in the test with GSK3B (CATDS: 7.0776673864894807E-2), 1.44 µM; in the test with MAPK10 it was 0.688 µM; in the test on MAPK14 (CATDS: 8.8284377097412201E-2) it was 0.839 µM; in the test on MAPK9, 0.165 µM. Also, the potency estimated from few doses is 1.56 µM with MAPKAPK2 (compound concentrations: 100 nM and 1000 nM (sheet 'Samples'), CATDS: 6.8776353647753294E-2); 1.68 µM with NLK; 0.174 µM in the test on PIK3CA (compound concentrations: 100 nM and 1000 nM (sheet 'Samples'), CATDS: 0.21860301841360499); 1.25 µM in the test on PRKD2; 2.5 µM in the test on PRKD3; 1.35 µM with RET (compound concentrations: 100 nM and 1000 nM (sheet 'Samples'), CATDS: 7.2475765263367006E-2).

Turning to `O=[N+]([O-])c1ccc2c(c1)C(c1ccccc1Cl)=Nc1c[nH]nc1N2` [RO0117162-000], the potency estimated from few doses is 1.45 µM in the test with DCTPP1 (CATDS: 0.34611685739606901), 2.44 µM in the test on PHKG2 and 1.09 µM in the test with PIK3CG.

On to `CN1CCN(CCNc2nc3cc(Oc4ccc(NC(=O)Nc5cc(C(F)(F)F)ccc5F)cc4)ccc3[nH]2)CC1.CN1CCN(CCNc2nc3cc(Oc4ccc(NC(=O)Nc5cc(C(F)(F)F)ccc5F)cc4)ccc3[nH]2)CC1.Cl.Cl` [GW768504A], for which the potency estimated from few doses with DDR1 is 0.584 µM; in the test on JAK2, 0.634 µM; in the test on PIK3CA (setting [1]), 0.23 µM; in the test on PIK3CD, 0.0974 µM; with RET (setting [1]), 1.08 µM.

As for `NC(=O)c1cc(-c2ccc(F)cc2)cc(-c2ccncc2)c1N` [GSK620503A], the potency estimated from few doses is 1.52 µM in the test with DCTPP1 (CATDS: 0.31656078381531599), 1.07 µM in the test on EPHB4 and 1.56 µM in the test with RIPK3.

For `Cc1cccc2c(-c3ccncc3)c(-c3ccc(F)cc3)nn12.Cl` [GW461487A], the potency estimated from few doses with CSNK1D (setting [1]) was 0.605 µM; in the test on CSNK1E, 0.879 µM; in the test on MAPK14 (CATDS: 0.14248163391639501), 0.94 µM; in the test with MAPKAPK2 (setting [1]), 0.565 µM; in the test with PIK3CD it was 0.152 µM; in the test on PKN3, 1.42 µM.

As to `COC(=O)Nc1nc2ccc(Oc3ccc(CC(=O)Nc4cc(C(F)(F)F)ccc4F)cc3)cc2[nH]1` [GW680903X], the potency estimated from few doses with DDR1 is 0.257 µM; in the test with DDR2, 0.404 µM; with FLT3 it was 0.713 µM; in the test with MAP2K1, 2.32 µM; in the test on NQO1, 2.02 µM; with PIK3C3, 1.51 µM. Further, the potency estimated from few doses with PIK3CD is 0.104 µM; in the test with RIOK2, 1.76 µM; in the test with SMC4 it was 1.91 µM.
